The values below come from PubChem BioAssay (NCI).

Compounds without any hit were thinned out: in the full panel of roughly 83,000, 20% have a hit.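 48-hour exposure, single concentration, 96-well plates; percent growth endpoint where 0 means no net growth. Active: below 10.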 A number with no mark means an inactive call. Active and inactive are the calls of the source.

The subject of the experiment is MCF7 breast. Put plainly: NCI-60 one-dose screen, 48 h (100 = growth as untreated, 0 = no growth, -100 = all killed). The note with it: 10 µM unless noted. The method, then: Growth inhibition of the MCF7 human tumor cell line is measured as a screen for anti-cancer activity. Cells are grown in 96 well plates and exposed to the test compound for 48 hours. Compounds are tested at a single concentration, which is 10^-5 M for most compounds. The reported endpoint is percent growth (GI% or GIPRCNT), where numbers from 0 - 100% represent growth inhibition, and numbers from -100% - 0 represent cell death. For example, a value of 40 represents 60% growth inhibition. A value of 0 means no net growth occurred over the course of the experiment. A value of -40 indicates 40% of cells at the beginning of the experiment died by the end of the experiment. A value of -100 means all cells are dead at the end of the experiment.
NCI-60 Human Tumor Cell Lines Screen was performed using the standard one-dose NCI protocol, which is described in more detail at https://dtp.cancer.gov/discovery_development/nci-60/default.htm.
Compounds with GIPRCNT values below 10 were considered active. Activity score was based on GIPRCNT using the following formula: […]
Score is 0 for GIPRCNT values of 100 or above, 50 for GIPRCNT values of 0, and 100 for GIPRCNT values of -100.
For `C/C(=N\Nc1ccc([N+](=O)[O-])cc1[N+](=O)[O-])c1ccc(Br)cc1`, the growth was 97.2%. In the case of `CCN(CC)CCN1CNC(=S)NC1`, the growth was 98.4%. The same measure for `CC(=O)OC(C)c1cccc(C#N)c1` (stereo not given): 101%. As for `FC(F)(F)c1cc(NC2=NCCN=C(Nc3cc(C(F)(F)F)cc(C(F)(F)F)c3)SS2)cc(C(F)(F)F)c1`, the growth was 31.6%. Next, `Nc1ccn(C2CC(N)C(CO)O2)c(=O)n1` (stereo not given): 66.5%; `O=Cc1ccc(F)cc1`: 92.6%; `CC(=O)N(C)N=Nc1ccc(C)cc1`: 106%. For the compound `C=CCOc1ccc(Cl)cc1Cl`, the growth is 105%. Next, `Cc1ccc(/C=N/NC(N)=S)s1`: 100%. The same measure for `CC(=O)OCC1OC(n2cnc3c(=S)nc(N)[nH]c32)C(OC(C)=O)C1OC(C)=O` (stereo not given): 60.7%; for `NC(=S)N/N=C/c1ccc(OC(=O)COc2ccc(Cl)cc2)cn1`: 23.6%. Regarding `Cc1ccc(C(C)C)c(OCC(=O)O)c1`, the growth was 100%.

Consider `ClCC(Cl)C1CCC(Cl)C(Cl)C1` (stereo not given), for which the growth is 87.1%. Next, `O=C(c1ccccc1O)N1CCCC1`: 90.6%; `CC(CCC#N)(CCC#N)C(=O)c1ccccc1`: 95.9%; `C[C@H](CCC[C@H](C)OS(=O)(=O)c1ccccc1)OS(=O)(=O)c1ccccc1`: 101%.

Take `ClCc1cccc2c(CCl)cccc12`: the growth is 24.4%. Next, `CC(=O)OC/C(C)=C\CC(C)COC(C)=O` (stereo not given): 90.2%; `CC(C)(C)[Si](C)(C)OCC1OC(n2cnc3c(N)ncnc32)CC1OS(C)(=O)=O` (stereo not given): 105%. As for `c1cc(CNCCNCc2ccncc2)ccn1`, the growth is 100%. In the case of `COc1ccc(/C=N/NC(=O)COCC(=O)N/N=C/c2ccc(OC)cc2)cc1`, the growth was 95.9%. The same measure for `ON1CCCC1`: 95%; for `Cc1ccccc1CC(N)C(=O)O` (stereo not given): 104%. Next, `NC(=O)c1cc2c3ccccc3ccn2c1-c1ccccc1`: 10.3%; `CN1CCCN(C(c2ccccc2)c2ccc(Cl)cc2)CC1` (stereo not given): 80.6%.

Take `NC(CSSCC(N)C(=O)O)C(=O)O` (stereo not given): the growth is 20.4%. The same measure for `NC(CCl)=NCC12CC3CC(CC(C3)C1)C2`: -29.1% (active).

`Cc1cc(Cc2ccccc2)c(O)c(Cc2ccccc2)c1`: the growth was 105%. In the case of `Cn1c2ccccc2c2nnc(NCCCCO)nc21`, the growth is 59.2%. Next, `O=C(N/N=C\c1ccc(Cl)cc1Cl)c1ccncc1`: 87.2%; `O=C1CSc2ccccc2N1`: 98.5%; `CC(=O)NCNC(C)=O`: 94%. The same measure for `CC(O)C(F)(F)C(F)(F)C(F)(F)F` (stereo not given): 101%; for `NC(=S)c1c(N)n(C2OC(CO)C(O)C2O)c2ncnc(N)c12` (stereo not given): -11.6% (active); for `CNc1ccccc1C(N)=O`: 92.7%. The same measure for `CS(=O)CC(=N\O)/C(CS(C)=O)=N\O` (stereo not given): 90.7%; for `CC1(C)CC(=O)C=C(N)C1`: 160%; for `Clc1ccc(/C=C/c2ccccn2)cc1`: 25.9%. Take `CC(=O)OCC1CCC(COC(C)=O)CC1` (stereo not given): the growth is 90.9%.

`Cc1ccc(S(=O)(=O)NC(=O)NCCSSCCNC(=O)NS(=O)(=O)c2ccc(C)cc2)cc1`: the growth was 103%.
